Assay outcomes as filed in PubChem BioAssay.
This is a sample that favours compounds with a hit; in the whole collection about 2.4% have one here.
Pol kappa inh-1: inhibitors of human DNA polymerase kappa. Q9UBT6. hit rate 0.53% among 400,000. Potency, µM (series often up to 107 µM), for the others: at the highest dose activity, negative = inhibition, most hits filed as inhibitors. AID 588579. purified Pol kappa, fluorescent DNA synthesis assay, 10 min; note: potency is the fitted concentration of half-maximal effect; % is set by controls: 0 for no effect and ±100 for the full control effect
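Pol kappa 10 nM + cpd, 15 min RT; start w/ substrate 50 nM final; fluorescence kinetic read, 0 and 10 min. Neg ctrl: buffer, no enzyme.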
Pol eta inh-1: DNA polymerase eta (human) inhibition | Q9Y253 | recombinant Pol eta, fluorescent DNA replication assay | Potency, µM (titrated, usually from 114 µM), without a hit: at the highest dose activity change, negative = inhibition, most hits filed as inhibitors | hit rate 1.2% among 390,000 | AID 588591; note: potency is the fitted concentration of half-maximal effect; % is set by controls: 0 for no effect and ±100 for the full control effect
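Fluorescent replication assay: 50 nM final substrate added after a 15 min room-temperature compound preincubation with 10 nM enzyme. Signal taken at 0 min and again at 10 min.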
Pol iota inh: blocks human DNA polymerase iota activity; Q9UNA4; Pol iota fluorescent replication assay, 10 min; Potency, µM (top dose mostly 115 µM), inactives show top-dose activity, negative = inhibition, usual class: inhibitors; hit rate 1% among 390,000; AID 588590; note: potency is the fitted concentration of half-maximal effect
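Fluorescent replication assay read twice, at 0 min and 10 min after adding 50 nM (final) substrate. Enzyme (10 nM) and compounds were first incubated 15 min at room temperature; enzyme-free buffer wells were negative controls.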
POLB inh: DNA polymerase beta (human) inhibition. P06746. Pol beta primer extension/strand displacement, fluorescence kinetic. Potency, µM (series often up to 114 µM), without a hit: at the highest dose activity change, negative = inhibition, hits mostly inhibitors. hit rate 1.3% among 340,000. AID 485314; note: potency is the fitted concentration of half-maximal effect; % is set by controls: 0 for no effect and ±100 for the full control effect
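Curves were derived by four-parameter Hill fits of normalized qHTS data. The kinetic fluorescent primer-extension read was taken at 0 and 10 min after 50 nM substrate, following a 15 min room-temperature preincubation of 10 nM enzyme with compounds.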
WRN inhibitor: blocks human WRN helicase; hit rate 0.46% among 360,000; AID 651768; WRN helicase unwinding, fluorescent forked duplex, kinetic; Q14191; Potency, µM (top dose mostly 114 µM), inactives show at the highest dose activity change, negative = inhibition, hits mostly inhibitors; note: potency is the fitted concentration of half-maximal effect; % is set by controls: 0 for no effect and ±100 for the full control effect; nearly all actives have a fitted effect of over 55% in size
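Enzyme (20 nM final) and test compound sit together 15 min at room temperature before substrate addition. Substrate is a single-forked duplex oligonucleotide (100 nM) labelled with fluorophore and quencher, with 2 mM ATP; helicase unwinding raises red fluorescence, read kinetically.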
FEN1 inh: inhibitors of human flap endonuclease 1. Potency, µM (top dose mostly 114 µM), without a hit: top-dose activity change, negative = inhibition, usual class: inhibitors. AID 588795. hit rate 0.35% among 390,000. Recombinant FEN1 flap cleavage, fluorescence, 15 min. P39748; note: potency is the fitted concentration of half-maximal effect; % is set by controls: 0 for no effect and ±100 for the full control effect; nearly all actives have a fitted effect of over 65% in size
Target sequence (P39748 whole entry, looked up): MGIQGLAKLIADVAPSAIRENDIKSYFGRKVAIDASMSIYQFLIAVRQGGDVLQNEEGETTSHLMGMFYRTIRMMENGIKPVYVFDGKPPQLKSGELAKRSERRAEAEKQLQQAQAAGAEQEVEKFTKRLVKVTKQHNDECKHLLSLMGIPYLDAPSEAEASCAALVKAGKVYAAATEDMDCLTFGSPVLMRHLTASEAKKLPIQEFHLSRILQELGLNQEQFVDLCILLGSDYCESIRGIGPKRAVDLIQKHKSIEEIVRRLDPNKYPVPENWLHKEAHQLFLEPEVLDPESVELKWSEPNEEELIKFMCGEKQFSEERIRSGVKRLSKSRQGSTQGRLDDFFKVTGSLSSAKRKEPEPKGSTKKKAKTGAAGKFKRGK
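Recombinant FEN1 (10 nM) was preincubated with pin-transferred compounds for 15 min at room temperature, then flap DNA substrate (50 nM final) was added. Plates were read at 0 and 15 min, and normalized concentration–response data were fitted to a four-parameter Hill equation.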
GALK confirm: galactokinase (human) inhibition, confirmation. shares compounds with Pol eta inh-1. purified GALK, Kinase-Glo ATP depletion luminescence. Potency, µM (top dose mostly 115 µM), inactives show top-dose activity, negative = inhibition, most hits filed as inhibitors. hit rate 70% among 150. AID 2015
Target sequence (P51570 whole entry, looked up): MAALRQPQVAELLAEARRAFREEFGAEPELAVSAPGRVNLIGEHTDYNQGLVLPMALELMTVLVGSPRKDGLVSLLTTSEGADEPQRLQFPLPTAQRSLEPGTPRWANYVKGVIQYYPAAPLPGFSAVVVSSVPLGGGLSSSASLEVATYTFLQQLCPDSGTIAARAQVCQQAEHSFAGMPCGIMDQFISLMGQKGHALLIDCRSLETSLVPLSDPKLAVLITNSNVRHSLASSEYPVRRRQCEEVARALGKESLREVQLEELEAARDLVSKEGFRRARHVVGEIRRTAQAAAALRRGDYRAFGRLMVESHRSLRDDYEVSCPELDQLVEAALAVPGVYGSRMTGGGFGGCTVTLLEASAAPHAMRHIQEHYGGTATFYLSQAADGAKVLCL
Redox cycling: counter-screen for GALK inhibitors: redox cycling H2O2 generation; Phenol red-HRP H2O2 redox cycling, absorbance 600 nm; AID 2035; hit rate 40% among 150; shares compounds with Pol eta inh-1; Potency, µM (highest dose often 115 µM), for the others: at the highest dose activity change, negative = H2O2 signal, hits mostly inhibitors
HEK293 tox: reduces HEK-293 cell viability in GALK counter-screen. AID 2547. shares compounds with Pol eta inh-1. HEK-293 viability, ATP luminescence (CellTiter-Glo), 24/48 h. hit rate 10% among 170. Potency, µM (top dose mostly 46.1 µM), for inactives: top-dose activity change, negative = cytotoxicity, most hits filed as inhibitors; note: potency is the fitted concentration of half-maximal effect; % is set by controls: 0 for no effect and ±100 for the full control effect
Pol kappa inh-2: confirmation of human DNA polymerase kappa inhibitors | shares compounds with Pol eta inh-1 | purified Pol-kappa, fluorescent strand-displacement substrate | Potency, µM, hits mostly inhibitors | hit rate 76% among 920; note: potency is the fitted concentration of half-maximal effect
Pol eta inh-2: Pol eta (human) inhibition, cherry-pick confirmation. shares compounds with Pol eta inh-1. Pol eta primer extension, TAMRA/BHQ fluorescence, 10 min. Potency, µM, hits mostly inhibitors. hit rate 64% among 2,600. AID 720502; note: potency is the fitted concentration of half-maximal effect
An asterisk follows results filed as active; ? = inconclusive; / = no result shown; ! = a repeat was not active; [ ] = remark or other dose. Calls come from the whole dose curve; as a rule, active = well fitted curve in the direction sought with a large enough effect; inconclusive = small, poorly fitted or top-dose-only effect, or another doubt; inactive = no such curve, though single readings can be large; an effect the other way counts as inactive or inconclusive.

SMILES | Pol kappa inh-1 | Pol eta inh-1 | Pol iota inh | POLB inh | WRN inhibitor | FEN1 inh | Pol eta inh-2 | others
COc1ccc(NC(=O)CN(C)C(=O)c2cc(-c3ccccc3)nc3ccccc23)cc1 | -9% | -14% | 1% | / | -8% | -18% | /
Cc1cc(NC(=O)c2cc([N+](=O)[O-])cc([N+](=O)[O-])c2C)no1 | ? | 32µM* | 56µM* | ? | -17% | 14% | ?
COc1ccc(C/C(O)=C(\C#N)c2nc3ccccc3s2)cc1 | -4% | -16% | 32% | 10% | -7% | 10% | / | GALK confirm=42µM*;Redox cycling=-3%;HEK293 tox=-9%
NNc1cc([N+](=O)[O-])cc2c1C(=O)N(Cc1ccccc1)S2=O (centres undefined) | 79µM* | 45µM* | 35µM* | ? | -10%[57.1 µM] | -21% | ? | Pol kappa inh-2=?
CCOC(=O)c1cc2c(=O)n3ccccc3nc2n(C(C)C)c1=NC(=O)C(C)(C)Oc1ccc(Cl)cc1 | 6% | -18% | 37% | 19% | / | 4% | /
CC1=NN(c2nc(-c3ccc(C)cc3)cs2)C(=O)C1N=Nc1cccc(C)c1 (centres undefined) | -4% | -14% | 11% | ? | -23% | 4% | /
Oc1c(Br)cc(Br)cc1/C=N/n1c(-c2ccccc2)n[nH]c1=S | -25% | -12% | -16% | -3% | -18% | -16% | /
COc1cccc(NC(=S)NC(=O)/C=C/c2ccco2)c1 | ? | 45µM* | 28µM* | 40µM* | ? | -9% | 48* | Pol kappa inh-2=17*
Cc1cc(CNC(=O)c2cccc3c2C(=O)c2ccc(-c4ccc(F)cc4OCc4ccccc4)cc2S3(=O)=O)c(C(F)(F)F)o1 | 79µM* | 20µM* | 40µM* | / | -12%[11.6 µM] | ? | 54*
Cc1nc(-c2ccccc2)sc1-c1ccc(SCC(=O)NCc2ccccc2Cl)nn1 | -6% | -30% | 20% | 6% | / | -11% | /
CCOc1cc(-c2nnc(SCC(=O)NCc3ccccc3)nc2-c2ccc(OC)c(OCC)c2)ccc1OC | -12%[60.1 µM] | 0% | ? | -3% | / | -2% | /
COc1cccc(OCCn2c(-c3ccc(Cl)cc3)nc3ccccc3c2=O)c1 | ? | -13% | ? | ? | / | 9% | /
Cc1ccc(-c2nc3scc(CCNS(=O)(=O)c4c(C)noc4C)n3n2)cc1 | -14%[60.1 µM] | -11% | ? | -11% | / | 3% | /
S=c1[nH]nc(-c2ccccn2)n1/N=C/c1c(Cl)cccc1Cl | -4% | -6% | 98% | 25% | -24% | 5% | /
O=C(O)c1cccc(NN=C2c3ccccc3-c3ccccc32)c1 | -9% | ? | 43% | ? | -21% | -31% | /
CCOC(=O)c1nn(-c2ccccc2)c(=O)c2c(N)scc12 | -1% | ? | ? | -8% | ? | -20% | /
COc1cc(C2C(C#N)=C(N)OC3=C2C(=O)CC(C)(C)C3)cc2c1OCO2 (centres undefined) | ? | ? | 25µM* | / | ? | -9% | ?
CCn1nc(C)c2c(-c3ccccc3)cc(=O)n(C(C)C(=O)Nc3ccc(OC)c(OC)c3)c21 (centres undefined) | -15% | -9% | 3% | -6% | / | 11% | /
O=c1c2cc([N+](=O)[O-])cc([N+](=O)[O-])c2[nH]n1-c1ccccc1 | -11% | ? | ? | -8% | -19% | -11% | /
CCCCN(CCCC)C(=O)c1c[nH]c2ccc(S(=O)(=O)Nc3cccc(Cl)c3C)cc2c1=O | -15%[60.1 µM] | 40µM* | 79µM* | 35µM* | / | 2% | 76* | Pol kappa inh-2=15*
O=C(CC1(O)C(=O)N(CCc2ccccc2)c2ccccc21)c1ccco1 (centres undefined) | -8% | ? | -12% | 9% | 2% | -5% | /
COc1ccc(-n2c(NC(=O)c3ccco3)c(C#N)c3nc4ccccc4nc32)cc1 | -28% | 20µM* | 26% | -117% | 50µM* | ? | 85* | Pol kappa inh-2=67*
CCOc1ccc(NC(=S)NC(=O)/C=C/c2ccco2)cc1 | 2% | 3% | 117% | -17% | -10% | -1% | /
CC(=O)Nc1ccc(NC(=O)CSc2nnc(NC(=O)c3ccc(Br)o3)s2)cc1 | -29% | 14µM* | ? | 50µM* | 56µM* | -34% | ? | Pol kappa inh-2=?
Cc1ccnc(NC(=O)CS(=O)(=O)c2ccccc2)c1 | -1% | -14% | 19% | 1% | 6% | -2% | /
SMILES | Pol kappa inh-1 | Pol eta inh-1 | Pol iota inh | POLB inh | WRN inhibitor | FEN1 inh | Pol eta inh-2 | others
CCOc1ccc2[nH]c(=O)c(C(c3nnnn3Cc3ccco3)N3CCN(C)CC3)cc2c1 (centres undefined) | 9% | -20% | 68% | 2% | 4% | 1% | / | GALK confirm=-6%;Redox cycling=3%;HEK293 tox=0%
O=C(COc1ccccc1)NCCSCc1ccco1 | ? | 14µM* | ? | ? | -33%[57.1 µM] | -3% | ?
CCOc1ccc(NS(=O)(=O)c2ccc3[nH]cc(C(=O)NCc4ccco4)c(=O)c3c2)cc1 | -19% | 79µM* | ? | 22µM* | / | -5% | / | Pol kappa inh-2=?
O=C(O)CCN1CC2([N+](=O)[O-])C=CC(=O)C([N+](=O)[O-])(C1)C2CC(=O)c1ccccc1 (centres undefined) | ? | 18µM* | ? | 28µM* | -18%[11.6 µM] | 1% | 30* | Pol kappa inh-2=17*
COc1cc(Cl)c(C)cc1NC(=O)CSc1sc2c(O)cc(=O)[nH]c2c1C#N | -34% | 28µM* | ? | ? | -16%[11.6 µM] | ? | 60* | Pol kappa inh-2=19*
O=C(NCCc1csc(-c2ccc(F)cc2)n1)C(=O)Nc1ccc(Cl)cc1 | -7%[60.1 µM] | -5% | -19% | ? | / | 22% | /
Nc1nnc(CC(=O)N/N=C/c2cc([N+](=O)[O-])cc(Br)c2O)s1 | 50µM* | ? | ? | ? | 56µM* | -31% | ? | Pol kappa inh-2=47*
CC(C)(C)[C@]1(O)CCN2CC3c4ccccc4CCc4cccc(c43)[C@@H]2C1 (some centres undefined) | -11%[19.4 µM] | -12%[57.1 µM] | -10%[58.9 µM] | -7%[57.1 µM] | / | / | /
